A selection: hits, their analogues and other compounds. The true share with any hit is near 2.4%.
D2 PAM-1: positively modulates the human D2 dopamine receptor allosterically; P14416; HEK293 T-REx D2, calcium flux, EC20 dopamine potentiation; potentiation, % at 10 µM; 340,000 tested, 0.34% active;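 active = potentiation over 3 SD above the plate norm, cut at about 30% in these data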
Target sequence (P14416 whole entry, looked up): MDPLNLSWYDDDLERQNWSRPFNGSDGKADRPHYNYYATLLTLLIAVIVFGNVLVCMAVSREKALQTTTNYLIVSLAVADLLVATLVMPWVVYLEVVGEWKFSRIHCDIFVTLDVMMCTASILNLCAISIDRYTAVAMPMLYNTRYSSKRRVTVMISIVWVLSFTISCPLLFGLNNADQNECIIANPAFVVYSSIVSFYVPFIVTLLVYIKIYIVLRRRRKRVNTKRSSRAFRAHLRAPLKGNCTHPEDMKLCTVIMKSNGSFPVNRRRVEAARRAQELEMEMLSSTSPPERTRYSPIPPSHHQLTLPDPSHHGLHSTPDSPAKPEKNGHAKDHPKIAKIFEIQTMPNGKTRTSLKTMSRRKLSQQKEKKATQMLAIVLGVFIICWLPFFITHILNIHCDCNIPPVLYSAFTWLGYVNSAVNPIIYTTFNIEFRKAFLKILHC
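Calcium flux readout, no-wash dye, 1 read/s. Inducible HEK293 Trex D2 line, overnight 30 C. Compound alone 180 s (agonist flags), then EC20 dopamine, another 180 s to score potentiation.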
D2 antagonist: antagonists of human D2 dopamine receptor. P14416. HEK293 TREx D2 cells, calcium flux, dopamine EC80. inhibition, % at 10 µM. 340,000 tested, 2% active. AID 485344; in the data active = inhibition above about 30%; inactive = below that, where a call was filed
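Inhibition of EC80 dopamine-driven calcium flux, recorded kinetically, defines activity here; cells are a tetracycline-induced HEK293 T-REx line expressing force-coupled D2.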
D2 ag-1: human D2 receptor agonism in beta-arrestin assay | activation, % (test concentration not listed) | DiscoveRx PathHunter D2 beta-arrestin, luminescence, 90 min; 100% = 57 uM dopamine signal | 360,000 tested, 0.084% active | AID 624465; in the data active = activation above about 40%; inconclusive = between about 15% and that limit
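DiscoveRx PathHunter D2 beta-arrestin cells (2,100/well) attached overnight, then compound-stimulated 90 min at 37 C in HBSS/10 mM HEPES/0.1% Tween-20 buffer; beta-galactosidase complementation read by luminescence after 1 h at ambient temperature. Dopamine 57 uM final (EC100) as control.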
D2 PAM-2: human D2 receptor positive allosteric modulation; P14416; DiscoveRx D2 beta-arrestin cells, luminescence, 90 min; 100% = 57 uM dopamine signal; potentiation, % (test concentration not listed); 360,000 tested, 0.23% active; AID 624464; in the data active = potentiation above about 50%; inconclusive = mostly about 30% to 49%
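PathHunter beta-arrestin assay in DiscoveRx D2 cells. Compounds were added with an EC20 of dopamine (50 nM final) for 90 min at 37 deg C. Luminescence was read 1 h after detection reagent, with 57 uM dopamine as the EC100 control.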
D2 ag-2: agonists of human D2 dopamine receptor | 340,000 tested, 0.53% active | activation, % at 2 µM | P14416 | HEK293 T-REx D2 cells, calcium flux agonist mode;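 active = activation over 3 SD above normal in the single-dose calcium agonist read, cut at about 30% in these data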
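In this primary screen, compounds producing a positive calcium signal within 180 s of addition to tetracycline-induced, force-coupled HEK293 Trex D2 cells are flagged; cells are dye-loaded with a no-wash calcium kit beforehand.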
Numbers stand for hits; 0 = inactive; ? = inconclusive; - = not tested or not shown.

SMILES | D2 PAM-1 | D2 antagonist | D2 ag-1 | D2 PAM-2 | D2 ag-2
COC(=O)C1Cc2c([nH]c3ccccc23)C2(CCN(Cc3ccccc3)CC2)N1 (configuration not stated) | 0 | 75 | 0 | 0 | 0
COCCNC(=O)c1c[nH]c2ccc(S(=O)(=O)N3CCOCC3)cc2c1=O | 0 | 46.1 | 0 | 0 | 0
O=C(Oc1ccc(Br)cc1C(=S)N1CCOCC1)c1ccc([N+](=O)[O-])cc1[N+](=O)[O-] | 37 | 0 | ? | 56 | 0
Cc1cccc(-c2nnc(C3CCN(S(=O)(=O)c4cccc(Cl)c4)CC3)o2)c1 | 0 | - | - | - | 0
Cc1cc(NC(=O)c2cc(-c3cccs3)nc3ccccc23)no1 | 0 | 37 | 0 | 0 | 0
COc1cccc(-c2nn(C)c3sc(C(=O)NCc4ccco4)cc23)c1 | 0 | 36 | 0 | 0 | 0
Cc1ccccc1NC(=S)NC1CC2CCC(C1)N2Cc1ccco1 (configuration not stated) | 0 | 39 | 0 | 0 | 0
O=C1C(Cl)=C(NCCN2CCOCC2)C(=O)c2ccccc21 | 0 | 36 | 0 | 0 | 0
Cc1cc(=O)n(CCCO)c(O)c1C#N | 0 | 0 | 0 | ? | 0
CCOC(=O)c1ccc(Nc2c(-c3ccc(N(C)C)cc3)nc3nc[nH]n23)cc1 | 0 | - | - | - | 0
CCOc1ccc(OCC)c(NC(=O)c2cnc3c(-c4ccccc4)c(C)nn3c2C)c1 | 0 | - | - | - | 0
O=C1CC(N2CCN(c3ccccc3Cl)CC2)C(=O)N1c1ccccc1 (configuration not stated) | 0 | 0 | 0 | 0 | 0
Cn1nc(-c2ccc(Cl)cc2)c2cc(C(=O)NCCCN3CCCC3)sc21 | 0 | 33 | 0 | 0 | 0
CCN(CC)c1ccc(/C=C/c2cc(-c3ccccc3)c3ccccc3n2)cc1 | 0 | 43 | 0 | 0 | 54
CC(C)(C)OC(=O)N1CCC[C@H]1C(=O)Nc1ccc(Br)cc1 | 0 | 0 | 0 | 0 | 0
CCOc1ccc(/C=C/c2nc(C#N)c(N3CCC(C)CC3)o2)cc1 | 0 | - | - | - | 0
O=C(COc1ccccc1Cl)Nc1ccc(C(=O)O)cc1NC(=O)COc1ccccc1Cl | 0 | 0 | 0 | 0 | 0
O=C(N/N=C/c1ccccc1OC(F)F)C1=COCCO1 | 0 | 33 | 0 | 0 | 0
O=C(NCc1ccccc1F)c1ccc2ccccc2n1 | 34 | 0 | 0 | 0 | 0
CC(C)(C)c1ccc2c(c1)OCC(C(=O)O)O2 (configuration not stated) | 112.9 | - | 0 | 0 | -
COc1ccccc1N1CCN(C(=O)c2ccc(CS(=O)(=O)c3ccccc3OC)o2)CC1 | 47 | 0 | 0 | 0 | 0
CCC(=O)N1CCc2cc(CNC(=O)c3ccccc3C)ccc21 | 0 | - | - | - | 0
Cc1cc(C)nc(N/N=C/C2=C(N3CCOCC3)C(=C\c3ccc(Cl)cc3)/CC2)n1 | 0 | 0 | 0 | 0 | 0
Cc1ccc(C(=O)Nc2c(C(=O)Nc3ccc(C)c(C)c3)sc3nc(C)cc(C)c23)cc1 | 0 | - | - | - | 0
O=C(Cn1c(=O)n(Cc2ccc3c(c2)OCO3)c(=O)c2ccc(C(=O)NC3CCCCC3)cc21)Nc1ccccc1F | 0 | - | - | - | 0
SMILES | D2 PAM-1 | D2 antagonist | D2 ag-1 | D2 PAM-2 | D2 ag-2
CCc1c(C)nc2nc(SCc3ccccc3Cl)[nH]n2c1=O | 0 | 31.9 | 0 | 0 | 0
Cc1ccc(CN2CC34C=CC(O3)C(C(=O)NCc3ccc5c(c3)OCO5)C4C2=O)cc1 (configuration not stated) | - | - | 0 | 0 | -
O=C(Nc1cccnc1)C1COc2ccccc2O1 (configuration not stated) | 41.2 | 0 | 0 | 0 | 0
CCN(CC)CCCNC(=O)CCCn1ncn2c(cc3occc32)c1=O | 0 | - | - | - | 0
CC(C)Cc1nnc(NC(=O)c2cc(-c3ccncc3)nc3ccccc23)s1 | 0 | 0 | 0 | 0 | 0
CCOc1cc(C(=O)Nc2ccc3c(c2)OCO3)ccc1OCCOc1ccccc1Cl | 0 | 32 | 0 | 0 | 0
CCCCNCCCOc1cc(Cl)ccc1Cl | 0 | 56.0 | 0 | 0 | 0
CN1CCN(C2=Cc3ccccc3Sc3cc(F)ccc32)CC1 | 0 | 80 | 0 | 0 | 0
N/C(=N\OC(=O)c1ccc(Cl)c(Cl)c1)c1ccccn1 | 0 | 0 | 0 | 82 | 0
Cc1cc(C)cc(NC(=O)C2CCCN(c3cnccn3)C2)c1 (configuration not stated) | 0 | - | - | - | 0
COc1ccccc1CNC(=O)CN1C(=O)CSc2ccc(S(=O)(=O)N3CCCCC3)cc21 | 0 | - | - | - | 0
O=C(NCCC(=O)N1CCN(c2ccccn2)CC1)c1ccc(Br)cc1 | 0 | 57.6 | 0 | 0 | 0
COCCCNCCCOc1ccc(C)cc1Br | 0 | 38.4 | 0 | 0 | 0
O=C(CCCN1CCOC(c2ccccc2)C1)c1ccc(F)cc1 (configuration not stated) | 0 | 48.7 | 0 | 0 | 0
CC1CCCN(CCOCCOc2ccc(Cl)cc2Br)C1 (configuration not stated) | 0 | 83.2 | 0 | 0 | 0
COc1ccc(C(=O)N2CCN(c3nc4c(C)c(Cl)ccc4s3)CC2)c(OC)c1 | 0 | - | - | - | 0
CCC(C)NC(=O)c1ccccc1NC(=O)C1CCN(S(=O)(=O)Cc2ccccc2)CC1 (configuration not stated) | 0 | - | - | - | 0
O=C1CC(c2nnc(Cc3ccc(F)cc3Cl)o2)CN1c1ccccc1 (configuration not stated) | 0 | - | - | - | 0
Cc1ccccc1Cn1cnc2c(NS(C)(=O)=O)c(C)c(C)cc21 | 0 | 35 | 0 | 0 | 0
CC1(C)Cc2c(sc3nc(SCC(=O)NCc4ccco4)n(-c4ccccc4)c(=O)c23)CS1 | 0 | 30.4 | 0 | 0 | 0
COc1ccc(CCNC(=O)CSc2nnnn2-c2cccc(C(C)=O)c2)cc1OC | 0 | - | - | - | 0
COc1nc2ccccc2nc1N1CCN(Cc2ccc3c(c2)OCO3)CC1 | 0 | 51 | 0 | 0 | 0
O=C(NCCCc1ccccc1)c1ccc(F)cc1 | 0 | 0 | 0 | 0 | 0
CSc1nsc(SCC(=O)Nc2ccc(C(N)=O)cc2)n1 | - | 37 | 0 | 0 | 0
CCCN(CCC)C(=O)C1CCN(c2cc(C)nc3c(-c4ccc(Cl)cc4)c(C)nn23)CC1 | 0 | - | - | - | 0
SMILES | D2 PAM-1 | D2 antagonist | D2 ag-1 | D2 PAM-2 | D2 ag-2
CCC(C(=O)O)N1C(=O)c2ccccc2C1=O (configuration not stated) | 0 | 37 | 0 | 0 | 0
CCOc1ccc(OCC)c(NC(=O)c2csc3c2CCCC3)c1 | 0 | - | - | - | 0
CCOC(=O)C1=C(C)N(CCCCCC(=O)O)C(=O)NC1c1ccc([N+](=O)[O-])cc1 (configuration not stated) | 0 | 0 | 0 | 0 | 31.2
CCOC(=O)C(NC(=O)c1ccccc1Cl)(Nc1ccc(C)c(C)c1)C(F)(F)F (configuration not stated) | 0 | 0 | 0 | 0 | 0
O=[N+]([O-])c1ccccc1OCCNCc1ccccc1 | 0 | 78.1 | 0 | 0 | 0
COCCn1c(CN2CCN(c3cccc(Cl)c3)CC2)nc2c1c(=O)n(C)c(=O)n2C | 0 | 0 | 0 | 0 | 0
CCC1ON(C(C)C)C2c3nc4ccccc4n3CC12 (configuration not stated) | 0 | 32 | 0 | 0 | 0
COc1ccccc1CN1C[C@@H]2C[C@@H](C3=Cc4cc(Cl)ccc4OC3)N3CCC[C@@]23C1=O | 0 | 31 | 0 | 0 | 0
Cc1cccc(NC2=NCC(=O)N2CCc2ccccc2)c1 | 0 | 37.3 | 0 | 0 | 0

Compound activity as filed in PubChem.
